This note sets out measurements from PubChem BioAssay AID488969 (Vanderbilt High Throughput Screening Facility, 2010).

Over roughly 110,000 compounds, “z-score” has its median near -0.1; the highest 2% begin near 2. Many of the other results were omitted from the sample, so the highest values are more common in it than they were. Calls of active or inactive are those of the source.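 Rule for the calls: active = z-score in the third read window above 3 or below -3; inactive = the rest.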

For this test, the target named is Metabotropic glutamate receptor 8 (Rattus norvegicus) (UniProt P70579). Nature of the test: mGluR8 Gi/Go-coupled signaling modulation – cell-based, rat, thallium flux, HTS, primary screen (AID 488969). The conditions noted are these: HEK293 rat mGluR8, GIRK (G protein-gated inwardly rectifying potassium channel) thallium flux, FluoZin2; at 10 µM; stronger effect = higher value; submaximal glutamate (EC20) added with thallium.
Metabotropic glutamate receptor 8 (Rattus norvegicus), sequence (P70579 whole entry, looked up): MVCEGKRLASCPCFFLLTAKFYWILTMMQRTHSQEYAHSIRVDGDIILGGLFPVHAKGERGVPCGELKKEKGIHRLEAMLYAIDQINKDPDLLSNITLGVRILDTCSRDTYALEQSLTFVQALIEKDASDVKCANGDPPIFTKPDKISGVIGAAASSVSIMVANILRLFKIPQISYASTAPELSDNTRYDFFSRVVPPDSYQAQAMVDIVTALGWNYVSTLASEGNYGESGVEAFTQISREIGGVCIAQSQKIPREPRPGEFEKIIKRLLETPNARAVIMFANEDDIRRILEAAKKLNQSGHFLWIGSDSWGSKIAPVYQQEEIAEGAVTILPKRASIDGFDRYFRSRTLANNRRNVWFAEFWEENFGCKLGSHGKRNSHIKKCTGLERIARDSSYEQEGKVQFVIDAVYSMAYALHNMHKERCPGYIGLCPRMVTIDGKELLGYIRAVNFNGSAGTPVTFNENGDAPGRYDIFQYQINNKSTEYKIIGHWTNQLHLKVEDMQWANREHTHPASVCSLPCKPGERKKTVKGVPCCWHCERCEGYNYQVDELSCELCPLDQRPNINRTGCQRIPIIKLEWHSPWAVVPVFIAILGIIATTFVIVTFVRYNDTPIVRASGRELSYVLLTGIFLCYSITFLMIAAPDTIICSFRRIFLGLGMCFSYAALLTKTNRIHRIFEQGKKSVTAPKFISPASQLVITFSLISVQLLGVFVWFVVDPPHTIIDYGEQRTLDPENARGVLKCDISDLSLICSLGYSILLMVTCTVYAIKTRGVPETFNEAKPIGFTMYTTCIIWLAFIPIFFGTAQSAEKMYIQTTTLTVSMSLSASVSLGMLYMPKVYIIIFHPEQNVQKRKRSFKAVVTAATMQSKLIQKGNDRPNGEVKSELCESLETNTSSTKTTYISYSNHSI
As to `Cc1ccc(NC(=O)COC(=O)C2CC2C)c(S(=O)(=O)N2CCCCC2)c1` (stereo not given), the z-score turned out to be 2.07.

Consider `COc1ccc(Nc2nc(N)nc(CSc3nnc(N)s3)n2)cc1`, for which the z-score is -0.571.

With `CCOC(=O)c1c(NC(NC(C)=O)C(Cl)(Cl)Cl)sc2c1CCCC2` (stereo not given), the z-score is -2.34.

In the case of `CCOC(=O)c1[nH]c(C)c(C(=O)NC2CCCC2)c1C`, the z-score is -0.06.

Consider `CC1CCc2c(sc(NC(=O)C(=O)NCc3ccco3)c2C#N)C1` (stereo not given), for which the z-score is 11.4 (active).

As for `CC(C)(C)c1ccc(C(=O)NC(=S)Nn2cnnc2)cc1`, the z-score was 3.11 (active).

The compound `Cn1nnnc1SCC(=O)NC1CCCCC1` showed a z-score of -0.00615.

`CCc1ccc(S(=O)(=O)N(C(=O)c2ccncc2)c2ccc(OC(=O)c3ccncc3)cc2)cc1`: the z-score was -0.659.

Compound `CC(C)(C)C1CCC(OC(=O)c2ccncc2)CC1` (stereo not given) gave a z-score of 0.0808.

With `Cc1ccc(NC(=O)C(c2ccccc2)C2CCCC2)cc1` (stereo not given), the z-score was 3.36 (active).

In the case of `COc1ccc(NC(=O)NC23CC4CC(CC(C4)C2)C3)cc1OC`, the z-score is -0.136.

Consider `Clc1ccc(-c2nnc3n2CCCS3)cc1`, for which the z-score came to 0.105.

In the case of `CCOC(=O)C1=C(C)N(C)C(=O)NC1c1ccc(C)s1` (stereo not given), the z-score stood at -0.0391.

In turn, `O=S(=O)(Nc1cc(Cl)ccn1)c1ccc(Cl)cc1` registered a z-score of 0.404.

As for `CCC(C)N=CC1=C(O)CC(c2ccccc2)CC1=O` (stereo not given), the z-score amounted to 2.05.

With `Cc1sc2ncn(CC(=O)NCCc3ccccc3)c(=O)c2c1C`, the z-score is 0.251.

`NCCCCCc1nnc(SCc2ccc(Cl)c(Cl)c2)o1` came in with a z-score of 0.93.

Consider `OC(CNCc1ccco1)Cn1c2ccc(Br)cc2c2cc(Br)ccc21` (stereo not given), for which the z-score was 0.138.

For `O=C(Nc1nnc(-c2ccccn2)o1)c1cccc(Br)c1`, the z-score worked out at 0.334.

For `O=C(c1ccc(Br)o1)N1CCN(Cc2ccc3c(c2)OCO3)CC1`, the z-score was -1.48.

As to `Cc1cccc(-n2c(C)nc3cc(C(=O)NCc4ccc5c(c4)OCO5)ccc32)c1`, the z-score is 0.471.

In the case of `CCn1c(C)cc(/C=C2/SC(=S)NC2=O)c1C`, the z-score is 0.271.

The compound `CC(=O)N1c2ccccc2C(C)(c2ccccc2)CC1(C)C` (stereo not given) gave a z-score of -0.236.

`O=C(Nc1nccs1)C1C2/C=C\CCCCC21` (stereo not given) registered a z-score of 0.175.

`O=C(NCc1cccnc1)c1ccc2c(=O)n(CCCN3CCCC3=O)c(=S)[nH]c2c1` returned a z-score of -0.116.

In turn, `COc1ccc(Cl)cc1C(=O)NNC(=S)NC(=O)c1cc(-c2ccc(Cl)cc2)nc2ccccc12` had a z-score of 0.219.

Turning to `C=C(C)CSc1nnc(CCNC(=O)OC(C)(C)C)o1`, the z-score came to 2.19.

Regarding `CC1=CC(C)(C)N(C(=O)CN2C(=O)c3ccccc3C2=O)c2ccc(C)cc21`, the z-score was 0.455.

`Cc1nnc(NC(=O)c2ccc(S(=O)(=O)N3CCCCCC3)cc2)o1`: the z-score is -0.304.

`CCC(=O)Nc1ccc(NC(=S)Nc2ccccc2)cc1` returned a z-score of -0.362.

`Cc1ccc(N=Nc2c(O)n(CN3CCOCC3)c3ccccc23)cc1` showed a z-score of -0.152.

`COc1ccc(-c2nc3c(c(=O)c4ccccc4n3C)c(=O)n2Cc2ccccc2)cc1` returned a z-score of -0.433.

Turning to `Cc1cccc(-c2nc(=S)c3c(n2Cc2ccco2)CCCC3)c1`, the z-score is 0.581.

In turn, `O=C(NNC(=S)NC(=O)c1cccs1)c1ccc(NC(=O)c2ccccc2)cc1` returned a z-score of -0.0903.

Consider `CN1/C(=C\C(=S)NC(=O)c2cccc(Br)c2)C(C)(C)c2ccccc21`, for which the z-score is -0.0589.

`C=CCc1ccccc1OCC(O)CN1CCN(c2ccccc2F)CC1` (stereo not given) returned a z-score of 0.0351.

Compound `O=C(Nc1ccc(F)cc1)c1ccccc1` came in with a z-score of -0.000317.

Compound `O=C1CC(C(=O)Nc2ccccc2)C2(CCCCC2)O1` (stereo not given) gave a z-score of -0.333.

`Cc1ccc(C(CCN)c2ccco2)cc1` (stereo not given) showed a z-score of 0.345.

Compound `COC(=O)c1cc(C#N)c(N(C)Cc2ccccc2)nc1C` registered a z-score of -0.154.

In turn, `Cc1nc(Nc2ccccc2)[nH]c(=O)c1CCC(C)C` gave a z-score of 2.73.

In the case of `COC(=O)c1sccc1NC(=O)CSc1ccccc1NS(=O)(=O)c1ccc(Cl)cc1`, the z-score was 3.6 (active).

The compound `CC(C)C(=O)Nc1nnc(CCc2nnc(NC(=O)C(C)C)s2)s1` displayed a z-score of 0.549.

In the case of `Cc1cc(=O)n(C)c(=O)n1CC(=O)N1CCCCCC1`, the z-score is 0.975.

As for `C=CCn1c(SCC(=O)Nc2ccc3c(c2)OCO3)nc2ccccc2c1=O`, the z-score is 0.212.

Consider `Brc1ccc(-c2cn3ccccc3n2)s1`, for which the z-score is -0.391.

`COc1ccc(C(=S)N2CCCCCC2)cc1` showed a z-score of -0.075.

On to `CCOC(=O)CSc1nnc2cc(C)c3ccccc3n12`, for which the z-score was -1.09.

`Cc1cccc(NC(=S)N2CCC(C(=O)c3ccc(F)cc3)CC2)c1C`: the z-score was 5.76 (active).

Compound `O=C(CSc1nc2ccccc2c(=O)n1-c1ccc(F)cc1)Nc1ccc(N2CCOCC2)cc1` had a z-score of -0.000577.

`Nc1c(CO)nnn1-c1ccccc1` returned a z-score of -0.379.

`CCCCOc1ccc(CONS(=O)(=O)c2ccc(NC(C)=O)cc2)cc1Cl` showed a z-score of -0.176.

For `CCC(=O)Nc1ccc(S(=O)(=O)N2CCCCC2)cc1OC`, the z-score was 0.0489.

The compound `Cc1ccc2c(c1)CCCN2C(=O)c1ccncc1` came in with a z-score of 0.255.

As to `Cc1ccc(-c2nc3ccccn3c2NC(=O)c2ccco2)cc1`, the z-score was 0.65.

Take `CCCN1C2=NCCCN2c2ccccc21`: the z-score is 0.397.

`CCOC(=O)c1cc2c(nc1NC(=S)Nc1ccccc1)CC(C)(C)OC2` returned a z-score of -0.292.

For the compound `O=C1CC(N2CCN(c3nc4ccccc4s3)CC2)C(=O)N1c1ccc(F)cc1` (stereo not given), the z-score was 7.65 (active).

The compound `O=C(NCCCN1CCOCC1)c1ccc(CS(=O)(=O)c2ccc(Br)cc2)o1` had a z-score of -0.0398.

`Cc1ccc(N2CC(C(=O)Nc3ccncc3)CC2=O)cc1` (stereo not given): the z-score was -0.196.

`O=C(NCc1ccncc1)C(=O)Nc1nc(C23CC4CC(CC(C4)C2)C3)cs1` gave a z-score of 0.792.

As for `CCOC(=O)CC(=O)CSc1nc2c(cc1C#N)CCCCC2`, the z-score was 1.09.

In turn, `CSc1nnc(CSCc2ccc(Cl)cc2Cl)n1-c1ccccc1` registered a z-score of -0.0778.

In the case of `COc1ccccc1NC(=O)c1ccc(S(=O)(=O)N2CCOCC2)cc1`, the z-score is 0.986.

Compound `O=C(Nc1cccc(F)c1)NC1(C(=O)N2CCN3CCCC3C2)CCCCC1` (stereo not given) had a z-score of 0.517.

For `Cc1ccc(NC(=O)C(NC2CCCc3ccccc32)c2ccccc2)c([N+](=O)[O-])c1` (stereo not given), the z-score came to 2.09.

The compound `CC(CNCC1CCCO1)COc1cccc2ccccc12` (stereo not given) had a z-score of 0.285.

`O=P(CCNCc1ccco1)(c1ccccc1)c1ccccc1` registered a z-score of 0.267.

Compound `COC(=O)Cc1c(C)nc2nc(-c3ccccc3)[nH]n2c1=O` gave a z-score of -0.455.

As for `CCCCC(=O)Nc1ccc(C(=O)NNC(=O)c2cccs2)cc1`, the z-score was -0.305.

The compound `CCOC(=O)c1c(NC(=O)C2C3CCC(O3)C2C(=O)O)sc(C)c1-c1ccc(C)cc1` (stereo not given) displayed a z-score of -0.26.

For the compound `COc1ccc(-c2nnc(-c3ccc(OCC(C)C)cc3)o2)cc1`, the z-score was 0.807.

The compound `Cc1ccc(C(=O)CCC(=O)Nc2cccnc2)cc1C` had a z-score of -0.25.

`O=C(Nc1ccon1)c1ccc(Br)o1` came in with a z-score of -0.216.

As to `Cc1cccc(N=C2NC(=O)/C(=C/C=C/c3ccco3)S2)c1`, the z-score was 0.7.

In turn, `CCCCn1nnc(NC(=O)c2ccc(-c3cccc(Cl)c3)o2)n1` showed a z-score of -0.581.

In the case of `S=c1[nH]cc(-c2ccccc2)n1-c1ccccc1`, the z-score is 0.267.

For `Cc1ccc(N(C(=O)c2csnn2)C(C(=O)NC(C)(C)C)c2ccncc2)cc1` (stereo not given), the z-score was found to be -0.134.

As for `COc1ccc(C(=O)NC(=S)NNC(=O)CCc2ccccc2)cc1`, the z-score is 3.38 (active).

Consider `Cc1ccccc1NC(=O)/C(C#N)=C\c1cccnc1`, for which the z-score is -0.183.

With `CCOc1ccc(-c2nnc(NC(=O)c3ccc(OCC(C)C)c(OC)c3)o2)cc1`, the z-score was 10.4 (active).

In turn, `N/C(=N\OC(=O)CCc1ccccc1)c1ccc(Br)cc1` had a z-score of 0.12.

`CCCC(C(=O)c1ccccc1)n1cncn1` (stereo not given) displayed a z-score of -0.313.

`O=C(NC(=Nc1ccccc1)N1CCOCC1)Nc1ccccc1` gave a z-score of 2.94.

Turning to `Cc1cccc2sc(NC(=O)CSCc3ccccc3)nc12`, the z-score worked out at 0.801.

With `C/C(=N\NC(=O)c1cccc(F)c1)c1ccc(Br)s1`, the z-score was 7.29 (active).

The compound `Cc1ccc2cc(S(=O)(=O)NCCCC(=O)O)ccc2c1` gave a z-score of -0.0725.

In turn, `O=C(Nc1ccc2c(c1)OCO2)c1cc2nc(C3CC3)cc(C(F)(F)F)n2n1` had a z-score of -0.167.

As for `CCOC(=O)C(CCCOc1cccc(CC)c1)C(=O)OCC`, the z-score worked out at 0.094.

As for `CCn1c(=S)[nH]c2nc3c(cc2c1=O)CCCC3`, the z-score is 2.31.

Take `O=C(c1cc(-c2ccc(Cl)cc2Cl)on1)N1CCOCC1`: the z-score is -0.321.

As to `Cc1cc(NC(=O)CSc2nc3ccccc3c(=O)n2Cc2ccccc2)no1`, the z-score was 4.05 (active).

For the compound `CC(C)N(Cc1nc(-c2ccccc2)no1)C(=O)CCCN1C(=O)c2ccccc2C1=O`, the z-score stood at -0.305.

In the case of `CN1/C(=C\C(=S)NC(=O)c2ccccc2Cl)C(C)(C)c2ccccc21`, the z-score is 0.0507.

As for `CC(C)c1ccc2[nH]c(O)c(N=NC(=S)NCCc3ccccc3)c2c1`, the z-score is 0.396.

Consider `Cc1cc2cc(C)c3nnc(SCC(=O)N4CCc5ccccc54)n3c2cc1C`, for which the z-score is -0.31.

Turning to `Cc1ccc(Cn2c(SCC(C)C)nc3c2c(=O)[nH]c(=O)n3C)cc1`, the z-score is -0.876.

As to `CCCCCCC1CC(CSc2ncn[nH]2)OC1=O` (stereo not given), the z-score is -0.0128.

Consider `COc1cccc(/C=N/NC(=O)c2nc(-c3ccccc3)cc(-c3ccccc3)n2)c1`, for which the z-score is -0.286.

With `Cc1ccc(-n2c(SCC(=O)Nc3cccc(S(=O)(=O)NC4=NCCCCC4)c3)nc3ccccc3c2=O)cc1`, the z-score is -0.48.

As to `O=C(/C=C/c1ccc(Cl)cc1)NC(=S)NN1CCCCC1c1cccnc1` (stereo not given), the z-score worked out at 2.97.

Turning to `Cc1ccc2c(CC(=O)OC(C)C(=O)NCc3ccc4c(c3)OCO4)coc2c1` (stereo not given), the z-score came out at 2.05.

With `Cc1cccc(C)c1NC(=S)NC(=O)c1ccccc1F`, the z-score is 7.93 (active).

In the case of `CC(C)COP(=O)(c1ccc(N(C)C)cc1)C(O)c1ccncc1` (stereo not given), the z-score is -0.817.

`O=C(COc1ccc(Cl)cc1)Nc1c(-c2cccs2)nc2ccccn12` gave a z-score of -0.182.

In the case of `Cc1ccc(-c2nnn(CC(=O)NC3CCN(Cc4ccccc4)CC3)n2)cc1`, the z-score came to 0.381.

Regarding `O=C(NCC(=O)N(Cc1ccco1)C(C(=O)NC1CCCC1)c1cccnc1)c1ccco1` (stereo not given), the z-score is 2.19.

`C=CCC(NCc1ccccc1)c1ccc(C)o1` (stereo not given) gave a z-score of 0.143.

In the case of `Fc1ccc(C(c2nnnn2Cc2cccs2)N2CCN(C3CCCC3)CC2)cc1` (stereo not given), the z-score was 1.73.

As for `Cc1ccn2c(NC3CCCCC3)c(C)nc2c1`, the z-score was -0.312.

Consider `COc1ccc(C(=O)NC(=S)Nc2ccccc2N2CCCCC2)cc1[N+](=O)[O-]`, for which the z-score worked out at 0.366.

As for `CCS(=O)(=O)n1nc(-c2ccccc2)nc1NCc1ccco1`, the z-score turned out to be 2.2.

Regarding `Cc1ccc(C)c2[nH]c(=O)c(C(c3nnnn3Cc3ccccc3)N3CCc4ccccc4C3)cc12` (stereo not given), the z-score was -0.148.

For the compound `O=C(CC12CC3CC(CC(C3)C1)C2)NCC(=O)OCc1cc(=O)oc2ccc3ccccc3c12`, the z-score was -0.205.

`O=C(CS(=O)(=O)c1ccc2ccccc2c1)Nc1ccccc1Cl` gave a z-score of -0.351.
